Results as given in PubChem BioAssay.

Each molecule was assayed on Inhibin beta A chain (activin A) (assay: small molecules binding activin A – biochemical, small-molecule microarray, 635 nm fluorescence scan, primary screen (AID 1107;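 note: mouse activin A protein probed at 4.33 µg/mL on printed slides; score merges bound-protein fluorescence near 667 nm with spot signal-to-noise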)). Conditions: INHBA, higher = more signal.
`C=CCOC(=O)[C@@H]1[C@H]2C(=O)O[C@H](c3ccccc3)[C@H](c3ccccc3)N2[C@H](c2ccc(OCCOC(=O)[C@H]3C[C@H]4C(=O)N[C@@H](CCCCN(C)C)C(=O)N4[C@H]3c3ccc(O)cc3)cc2)[C@@]12C(=O)Nc1ccc(I)cc12` gave a composite z-score of 0.291. `CCCC=C(CCC)[C@@H](NC(=O)c1ccc(C(F)(F)F)cc1)c1ccc(C(F)(F)F)cc1` gave a composite z-score of 0.932. For `COc1cc(C(O)C2C=CC3C(=O)N(c4ccccc4)C(=O)C3N2Nc2ccccc2)cc(OC)c1OC` (stereo not given), the composite z-score was 0.484. `CC(=O)OCC1C2CC[C@H]3C(OCc4ccc(F)cc4C(F)(F)F)OC[C@]4(C)[C@H]3C2=C(CN4C(=O)OC(C)(C)C)[C@H](C)C1COC(C)=O` (stereo not given in full) showed a composite z-score of 0.838. Work on `COC(=O)[C@@]1(Cc2ccc(F)cc2)[C@H]2c3cc(C(=O)N4CCCC4)n(Cc4cc(F)cc5c4OCOC5)c3C[C@H]2CN1C(=O)c1ccccc1` yielded a composite z-score of 0.888. `C[C@@H]1ON(c2ccccc2)[C@H](c2ccccc2)[C@H]1C(=O)O` showed a composite z-score of -0.367. With `C=CCC(OC(C)=O)[C@@H]1[C@@H](N(Cc2cc3ccccc3o2)C(=O)Cc2ccc(OC)cc2)c2cc(OCCCO)ccc2N1C(=O)c1ccc2ccccc2n1` (stereo not given in full) the composite z-score was 1.42. `COC(=O)[C@@]1(Cc2ccc(OC)cc2)[C@H]2c3cc(C(=O)N4CCCC4)n(Cc4c(CO)[nH]cc(C)c4=O)c3C[C@H]2CN1C(=O)c1ccccc1` gave a composite z-score of 1.02. In the case of `COc1ccc(NN2C(C(O)c3ccc(I)cc3)C=CC3C(=O)N(C4CCCCC4)C(=O)C32)cc1` (stereo not given), the composite z-score is reported as 0.504. For `O=C1O[C@H](c2ccccc2)[C@H](c2ccccc2)N2[C@H]1[C@@H](C(=O)N1CCN(c3ncccn3)CC1)[C@]1(C(=O)Nc3ccc(C#CCCO)cc31)[C@H]2c1ccc(O)cc1`, the composite z-score was -0.0667.
